“And” between values parts separate entries of the source, which are not always exact repeats. Identical values can stand only once. Inconclusive results are not listed. A number with no mark means an inactive call. The source made the active and inactive calls. Unless noted, the call rests on the fitted dose curve; in most records, active means well fitted curve in the direction sought with a large enough effect; inconclusive means small, poorly fitted or top-dose-only effect, or another doubt; inactive means no such curve, though single readings can be large; an effect the other way counts as inactive or inconclusive.
Columns and labels:
[1] = test system: Zika virus NS2B-NS3 protease (linked construct); assay: 384 well plate NINDS Rhodamine confirmatory qHTS for Zika virus inhibitors (AID 1347164);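 further: fluorescence from protease cleavage of Ac-LKRR-rhodamine 110 substrate; nearly all actives have a fitted effect of over 65% in size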; further: potency means the concentration at half of the fitted maximal effect;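 on activity change, negative = inhibition: top concentration of the series differs between compounds; plate controls were no-inhibitor control for no effect and no-enzyme control for full effect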
Outline: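 Fluorescence at 485/538 nm was measured 25 minutes after adding 10 microM Ac-LKRR-Rd substrate, in the dark at room temperature. The protease (5, 30 or 60 nM final) had been preincubated ~15 minutes with compound; aprotinin as control.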

[2] = test system: Zika virus NS2B-NS3 protease (linked); assay: 384 well plate NINDS AMC confirmatory qHTS for Zika virus inhibitors (AID 1347163); further: potency means the concentration at half of the fitted maximal effect; nearly all actives have a fitted effect of over 50% in size
Outline: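 Linked protease 5/30/60 nM final; cpds up to 1 mM final, ~15 min preinc. Substrate Ac-VKTGKR-AMC 30 microM final. RT, dark, 25 min; FI ex 355/em 460; normalized to no-enzyme/no-inhibitor ctrls.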

[3] = Tertiary RLuc qRT-PCR qHTS assay for Zika virus inhibitors (AID 1347169); further: top concentration of the series differs between compounds; on the % scale 0 is the no-effect control and ±100 the full control effect; nearly all actives have a fitted effect of over 55% in size
Outline: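 Orthogonal cell-based readout: luminescence measured 1-1.5 hrs after adding live-cell Renilla substrate to Vero cells that had been infected with ZIKV-RLuc (MOI 1-2) post-compound, incubated 48-72 hrs at 37 degrees C.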

[4] = AP1 Signaling Pathway (AID 357; active means well fitted curve in either direction with a large enough effect, not every such curve was filed as active;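 further: ME-180 reporter cells stimulated with EGF at its EC50 level; on the % scale 0 is the no-effect control and ±100 the full control effect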); settings: ME-180 AP-1-bla reporter, EGF-induced, beta-lactamase ratio, 5 h
Outline: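 First, ME-180 AP-1-bla cells were cultured overnight at 37 °C in low-serum Opti-MEM. Next, titrated compounds with EC50 EGF were incubated 5 hours. Finally, CCF4 was added for 2.5 hours and the 460/530 nm ratio recorded.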

[5] = molecular target: Cytochrome P450 1A2 (Homo sapiens) (UniProt P05177); assay: p450-cyp1a2 (AID 410; calls by dose curve; further: potency means the concentration at half of the fitted maximal effect;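 on activity change, negative = inhibition: -100% = full effect of reference inhibitor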)
Cytochrome P450 1A2 (Homo sapiens), sequence (P05177 whole entry, looked up): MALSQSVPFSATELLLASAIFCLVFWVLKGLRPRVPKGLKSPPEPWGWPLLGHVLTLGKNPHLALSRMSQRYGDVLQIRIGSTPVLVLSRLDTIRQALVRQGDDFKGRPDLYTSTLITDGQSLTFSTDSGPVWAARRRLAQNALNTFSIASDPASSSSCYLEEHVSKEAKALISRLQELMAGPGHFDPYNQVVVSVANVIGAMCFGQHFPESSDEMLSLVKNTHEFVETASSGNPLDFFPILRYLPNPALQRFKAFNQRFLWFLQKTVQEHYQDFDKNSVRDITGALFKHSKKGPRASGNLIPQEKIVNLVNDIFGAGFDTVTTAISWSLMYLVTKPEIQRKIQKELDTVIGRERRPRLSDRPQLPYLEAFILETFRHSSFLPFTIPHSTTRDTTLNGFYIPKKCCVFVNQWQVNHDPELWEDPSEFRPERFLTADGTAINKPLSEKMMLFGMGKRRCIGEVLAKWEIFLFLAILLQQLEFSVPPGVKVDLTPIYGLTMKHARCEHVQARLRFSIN
Outline: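 Inhibition was calculated relative to 57 uM furafylline (full inhibition). The reaction used human CYP1A2 at 20nM with Luciferin-ME at its Km, 100uM, driven by an NADPH-regenerating system for 60 min at room temperature.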

[6] = NFAT Signaling Pathway (AID 444; active means well fitted curve in either direction with a large enough effect, not every such curve was filed as active;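 further: carbachol stimulus at about its EC50 of 1 µM final; on the % scale 0 is the no-effect control and ±100 the full control effect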); settings: Jurkat NFAT-bla M1, carbachol, beta-lactamase ratio, 5 h
Outline: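 Jurkat cells with NFAT-driven β-lactamase reporter and co-expressed M1 receptor, stimulated with carbachol (final 1 uM, ~EC50), compound titration, 5 h at 37 °C. CCF4 loaded 1 h at RT; 460/530 nm ratio gave %activity and AC50.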

[7] = molecular target: 3',5'-cyclic-AMP phosphodiesterase 4B (Homo sapiens) (UniProt Q07343); assay: qHTS Assay for Inhibitors of PDE-IV (AID 607; active means well fitted activation curve with a large enough effect in the main read-out, with a control signal flat, not every such curve was filed as active; further: % of control where 0% means no effect)
3',5'-cyclic-AMP phosphodiesterase 4B (Homo sapiens), sequence (Q07343 whole entry, looked up): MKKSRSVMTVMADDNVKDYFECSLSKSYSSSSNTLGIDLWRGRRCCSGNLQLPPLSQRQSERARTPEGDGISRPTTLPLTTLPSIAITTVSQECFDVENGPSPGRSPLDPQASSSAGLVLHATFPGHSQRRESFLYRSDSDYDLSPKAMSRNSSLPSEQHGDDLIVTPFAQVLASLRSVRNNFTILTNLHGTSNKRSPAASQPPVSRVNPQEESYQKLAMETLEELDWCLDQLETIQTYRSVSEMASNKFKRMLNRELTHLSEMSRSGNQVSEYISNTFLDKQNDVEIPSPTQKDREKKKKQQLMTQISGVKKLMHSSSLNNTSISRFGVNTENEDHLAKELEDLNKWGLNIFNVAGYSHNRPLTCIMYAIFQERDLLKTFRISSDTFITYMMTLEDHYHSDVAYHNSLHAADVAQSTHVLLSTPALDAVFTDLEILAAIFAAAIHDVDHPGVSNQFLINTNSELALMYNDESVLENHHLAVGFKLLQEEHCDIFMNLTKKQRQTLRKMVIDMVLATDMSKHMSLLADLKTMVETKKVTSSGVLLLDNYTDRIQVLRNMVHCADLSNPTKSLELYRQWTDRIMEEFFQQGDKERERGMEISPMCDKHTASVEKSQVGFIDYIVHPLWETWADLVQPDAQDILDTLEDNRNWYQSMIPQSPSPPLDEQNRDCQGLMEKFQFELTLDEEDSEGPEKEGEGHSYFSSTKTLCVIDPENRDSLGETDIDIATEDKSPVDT
Outline: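 Cell-based read-out of cAMP via a modified cyclic nucleotide-gated channel and membrane potential dye (535/590 nm) in HEK293 cells expressing PDE4 endogenously. Compounds tested up to 22.9 uM final; 100 uM RO 20-1724 reference.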

[8] = Stat Signaling Pathway (AID 446; active means well fitted curve in either direction with a large enough effect, not every such curve was filed as active;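 further: ME-180 cervical cancer cells given 40 pM IL-6 alongside compound; SIE-controlled beta-lactamase reporter measured as 460/530 nm FRET emission ratio; on the % scale 0 is the no-effect control and ±100 the full control effect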); settings: ME-180 SIE beta-lactamase reporter, IL-6 stimulated, 5 h; at 17.2 µM (top of the series)
Outline: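 Reporter line: ME-180 cervical carcinoma, SIE-beta-lactamase. Treatment: compound with 40 pM IL-6, 5 hrs, 37 C, in low-serum OPTI-MEM with 10 mM HEPES pH 7.3. Detection: 460/530 nm fluorescence.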

[9] = molecular target: Cytochrome P450 2C9 (Homo sapiens) (UniProt P11712); assay: qHTS Assay for Inhibitors and Substrates of Cytochrome P450 2C9 (AID 883); further: on the % scale 0 is the no-effect control and ±100 the full control effect; nearly all actives have a fitted effect of over 60% in size
Cytochrome P450 2C9 (Homo sapiens), sequence (P11712 whole entry, looked up): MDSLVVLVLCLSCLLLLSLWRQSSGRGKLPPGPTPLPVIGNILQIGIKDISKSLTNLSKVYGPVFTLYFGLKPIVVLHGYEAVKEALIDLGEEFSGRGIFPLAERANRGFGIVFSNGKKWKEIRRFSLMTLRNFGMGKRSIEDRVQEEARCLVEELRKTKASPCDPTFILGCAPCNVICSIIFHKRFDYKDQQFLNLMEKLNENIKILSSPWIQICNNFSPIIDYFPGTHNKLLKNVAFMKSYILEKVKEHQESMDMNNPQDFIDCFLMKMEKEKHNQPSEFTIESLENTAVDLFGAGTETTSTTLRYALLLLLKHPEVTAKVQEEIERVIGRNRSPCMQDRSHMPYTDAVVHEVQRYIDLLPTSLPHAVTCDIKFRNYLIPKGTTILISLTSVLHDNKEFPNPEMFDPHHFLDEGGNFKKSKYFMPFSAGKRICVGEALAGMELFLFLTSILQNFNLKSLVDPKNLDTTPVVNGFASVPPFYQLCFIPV
Outline: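 10nM CYP2C9 + 100uM Luciferin-H (=KM), 25mM KPO4; cpd 10 min 37C; NADPH regen, 60 min 37C; stop/detect with P450 Glo-Buffer 20 min; luminescence. Norm. to 57uM sulphaphenazole as full inhibition.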

[10] = molecular target: Cytochrome P450 2D6 (Homo sapiens) (UniProt P10635); assay: qHTS Assay for Inhibitors and Substrates of Cytochrome P450 2D6 (AID 891); further: nearly all actives have a fitted effect of over 60% in size; further: potency means the concentration at half of the fitted maximal effect
Cytochrome P450 2D6 (Homo sapiens), sequence (P10635 whole entry, looked up): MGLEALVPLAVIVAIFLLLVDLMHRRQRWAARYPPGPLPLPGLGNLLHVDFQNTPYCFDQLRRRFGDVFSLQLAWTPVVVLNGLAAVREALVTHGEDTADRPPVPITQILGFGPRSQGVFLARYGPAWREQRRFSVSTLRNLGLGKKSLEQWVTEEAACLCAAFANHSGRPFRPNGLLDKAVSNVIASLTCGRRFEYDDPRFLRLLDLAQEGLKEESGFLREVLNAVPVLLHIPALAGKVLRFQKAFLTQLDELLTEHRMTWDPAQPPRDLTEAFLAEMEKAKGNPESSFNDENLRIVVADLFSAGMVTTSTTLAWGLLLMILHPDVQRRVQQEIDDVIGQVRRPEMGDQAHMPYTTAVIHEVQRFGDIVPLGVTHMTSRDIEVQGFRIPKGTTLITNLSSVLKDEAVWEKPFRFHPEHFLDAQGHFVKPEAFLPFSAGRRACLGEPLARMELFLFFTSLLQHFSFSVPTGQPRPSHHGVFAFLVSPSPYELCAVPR
Outline: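 Human CYP2D6 (5 nM) with 30 uM Luciferin-ME EGE (at Km) in 100 mM KPO4, compound preincubated 10 min, then NADPH regeneration system for 60 min at room temperature. Luciferin read by luminescence; normalized to 1.43 uM quinidine.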

[11] = molecular target: Ubiquitin carboxyl-terminal hydrolase 1 (Homo sapiens) (UniProt O94782); assay: Inhibitors of USP1/UAF1: Pilot qHTS (AID 504865); further: nearly all actives have a fitted effect of over 35% in size; further: potency means the concentration at half of the fitted maximal effect
Ubiquitin carboxyl-terminal hydrolase 1 (Homo sapiens), sequence (O94782 whole entry, looked up): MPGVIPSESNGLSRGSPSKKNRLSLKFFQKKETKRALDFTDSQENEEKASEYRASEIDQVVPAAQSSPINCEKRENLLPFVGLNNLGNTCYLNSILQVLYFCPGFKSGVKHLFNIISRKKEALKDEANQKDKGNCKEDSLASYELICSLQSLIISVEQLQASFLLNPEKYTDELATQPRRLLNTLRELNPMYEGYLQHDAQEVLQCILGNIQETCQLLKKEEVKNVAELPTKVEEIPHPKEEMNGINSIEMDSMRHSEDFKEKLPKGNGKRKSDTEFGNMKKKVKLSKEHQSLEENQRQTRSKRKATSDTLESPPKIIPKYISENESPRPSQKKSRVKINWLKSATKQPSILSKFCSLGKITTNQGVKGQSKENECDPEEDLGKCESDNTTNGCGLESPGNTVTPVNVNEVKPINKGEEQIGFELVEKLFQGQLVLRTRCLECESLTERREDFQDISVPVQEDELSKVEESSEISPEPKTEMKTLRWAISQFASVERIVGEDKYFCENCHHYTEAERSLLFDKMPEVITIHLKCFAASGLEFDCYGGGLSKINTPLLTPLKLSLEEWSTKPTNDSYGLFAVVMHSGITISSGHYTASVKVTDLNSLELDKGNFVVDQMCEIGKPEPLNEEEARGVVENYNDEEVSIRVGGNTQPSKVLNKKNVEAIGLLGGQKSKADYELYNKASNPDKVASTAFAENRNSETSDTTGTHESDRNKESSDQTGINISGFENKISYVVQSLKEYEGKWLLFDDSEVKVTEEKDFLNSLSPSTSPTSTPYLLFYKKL
Outline: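 Deubiquitinase activity followed as kinetic rhodamine fluorescence release from 150 nM Ub-Rho. 1 nM USP1/UAF1 with compound, after 15 min room-temperature preincubation, in HEPES pH 7.8 buffer containing TCEP, EDTA, BSA and Tween-20.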

[12] = Primary qHTS for small molecule stabilizers of the endoplasmic reticulum resident proteome: Secreted ER Calcium Modulated Protein (SERCaMP) assay (AID 1508630); further: on the % scale 0 is the no-effect control and ±100 the full control effect
Outline: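 GLuc-SERCaMP-expressing SH-SY5Y cells, pretreated 16 h with compound, are challenged with thapsigargin to empty ER calcium stores; after 4 h, coelenterazine is added directly to the medium and luminescence is imaged.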

For `Cc1c(C2(c3cc(C(C)C)c(O)c(Br)c3C)OS(=O)(=O)c3ccccc32)cc(C(C)C)c(O)c1Br`, which Potency [1] is on record?
Its Potency is 17.8 µM (active).

What does the source list for `COC(=O)c1ccc([C@H]2Nc3ccc(S(=O)(=O)Nc4cccc(C)c4)cc3[C@H]3C=CC[C@H]32)cc1`?
Potency [2]: 141 µM (active); Potency [1]: 158 µM (active); Potency [3]: inactive

Which results are given for `O=C(O)c1c(Br)c(Br)c(Br)c(Br)c1C1c2ccc(O)cc2Oc2cc(O)ccc21`?
activity change, negative = inhibition ([4]; at 7.69 µM (top of the series)): -20.1%; activity change, negative = inhibition [5]: -6.8% [at 2.29 µM]; activity change, negative = inhibition ([6]; at 7.69 µM (top of the series)): -6.47%; Potency [7]: inactive

Which activity change, negative = inhibition ([4]; at 17.2 µM (top of the series)) does the source give for `COc1cc(-c2ccc(N=Nc3ccc4c(S(=O)(=O)O)cc(S(=O)(=O)O)c(N)c4c3O)c(OC)c2)ccc1N=Nc1ccc2c(S(=O)(=O)O)cc(S(=O)(=O)O)c(N)c2c1O` here?
Its activity change, negative = inhibition is 15%.

What about the Potency [5] of the same compound?
Its Potency is 12.6 µM (active) and 20 µM (active).

What about the activity change, negative = inhibition ([6]; at 17.2 µM (top of the series)) of the same compound?
The activity change, negative = inhibition was 0.00688%.

What about the activity, negative = inhibition [8] of the same compound?
Its activity, negative = inhibition is -15.7%.

And the Potency [7]?
Its Potency is “inactive”.

And the Potency [9]?
Its Potency is “inactive”.

And the Potency [10]?
Its Potency is “inactive”.

And the Potency [11]?
The Potency was 17.8 µM (active) and 8.91 µM (active).

And the Potency [1]?
Its Potency is “inactive”.

What about the Potency [3] of the same compound?
Its Potency is “inactive”.

And the activity change, negative = inhibition [12]?
The activity change, negative = inhibition was -28.6% [at 7.35 µM].

Which Potency [7] does the source give for `C[C@@]12CC[C@@H]3c4ccc(O)cc4C[C@H](CCCCCCCCCS(=O)CCCC(F)(F)C(F)(F)F)[C@H]3[C@@H]1CC[C@@H]2O` (stereo partly drawn) here?
Its Potency is “inactive”.

For `CCCCCCCCC(=O)NCc1cc(OC)c(O)cc1I`, which Potency [10] is on record?
The Potency was 7.94 µM (active).

With `COc1cc2c(cc1OC)-c1cc3nc4ccccc4nc3n1C(C)(C)C2` as the compound, how does the Potency [7] read?
The Potency was “inactive”.

For `CC(C)c1ccc(NC(=O)c2ccc3c(O)c(S(=O)(=O)c4ccccc4)c(=O)[nH]c3c2)cc1`, which Potency [1] is on record?
Its Potency is 28.2 µM (active).

What does the source list for `Cc1c[nH]c(=O)n(CCCN2CCN(c3ccccc3OCC(F)(F)F)CC2)c1=O`?
Potency [7]: inactive; Potency [11]: inactive

Which results are given for `O=C(OC1Cc2c(O)cc(O)cc2OC1c1cc(O)c(=O)c2c(O)c(O)cc(C3Oc4cc(O)cc(O)c4CC3OC(=O)c3cc(O)c(O)c(O)c3)c2c1)c1cc(O)c(O)c(O)c1` (stereo not drawn)?
Potency [2]: 2.24 µM (active); Potency [1]: inactive

For `N[C@H](C(=O)O)[C@@H]1[C@@H](C(=O)O)C1(F)F`, which Potency [11] is on record?
Its Potency is “inactive”.
